Compound activity as filed in PubChem.
SARS PLP yeast: inhibitors of SARS-CoV papain-like protease in yeast. Potency, µM (series often up to 32.9 µM), inactives show top-dose activity, positive = growth rescue, hits mostly activators. actives 0.19% (n = 330,000). S. cerevisiae expressing SARS-CoV PLpro, growth rescue; calls by dose curve; further: potency means the concentration at half of the fitted maximal effect; 0% is about no effect; nearly all actives have a fitted effect of over 55% in size
Pf growth 96h: P. falciparum growth inhibition at 96 hours. Potency, µM (titrated, usually from 28.7 µM), for inactives: at the highest dose activity change, negative = inhibition, most hits filed as inhibitors. AID 504834. actives 6.9% (n = 320,000). P. falciparum luciferase reporter growth, 96 h; further: potency means the concentration at half of the fitted maximal effect; on the % scale 0 is the no-effect control and ±100 the full control effect
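96 h incubation, 37 C, 5% CO2, of luciferase-reporter P. falciparum-infected RBCs (2% hematocrit, 0.05% parasitemia final) with test compounds; endpoint luminescence.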
AMA1 RON2 block: AMA1-RON2 (P. falciparum) interaction inhibition. AlphaScreen AMA1-biotinylated RON2 peptide binding. Potency, µM (highest dose often 58.2 µM), for inactives: at the top dose activity change, negative = inhibition, actives largely listed as inhibitors. actives 0.2% (n = 360,000). AID 720542;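 further: potency means the concentration at half of the fitted maximal effect; 0% = vehicle wells and -100% = peptide control; nearly all actives have a fitted effect of over 45% in size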
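AMA1 (3D7) with his tag at 25 nM final met compounds first, then biotinylated RON2 peptide at 25 nM; detection used donor plus acceptor beads, 10 µg/mL apiece, read by AlphaScreen after 30 min at room temperature.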
Pf growth 48h: P. falciparum growth inhibition at 48 hours (one generation); P. falciparum luciferase growth in erythrocytes, 48 h; Potency, µM (series often up to 28.7 µM), without a hit: top-dose activity change, negative = inhibition, most hits filed as inhibitors; actives 5.9% (n = 310,000); AID 504832; further: potency means the concentration at half of the fitted maximal effect; on the % scale 0 is the no-effect control and ±100 the full control effect
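Luciferase-expressing parasites in RBCs, 2% Hct / 0.1% parasitemia final; RPMI 1640 + 0.5% Albumax; 37 C, 5% CO2, one generation; luminescence read-out, lower signal = inhibition.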
CHX counter: counter-screen for Shiga toxin inhibitors: cycloheximide protein synthesis inhibition | actives 12% (n = 300,000) | max response, % | cell reporter, cycloheximide protein synthesis inhibition counterscreen; in the data active means max response mostly above about 13%, no sharp cut-off; inactive means mostly below about 14%; further: read at 38.3 µM for the half of the compounds with a filed dose; 0% is about no effect
Shiga toxin inh: blocks Shiga toxin action in Vero cells. actives 9.2% (n = 290,000). AID 2315. Vero cells, Shiga toxin protein synthesis inhibition reporter. inhibition, % at 38.7 µM; in the data active means inhibition mostly above about 28%, no sharp cut-off; inactive means mostly below about 43%; further: 0% is about no effect
An asterisk follows results filed as active; i = inactive; ? = inconclusive; / = no result shown; + = active, no number; [ ] = another dose, or the depositor's remark. Hits are enriched below; roughly 19% of the tested compounds scored in any of these assays. Unless noted, the call rests on the fitted dose curve; in most records, active means well fitted curve in the direction sought with a large enough effect; inconclusive means small, poorly fitted or top-dose-only effect, or another doubt; inactive means no such curve, though single readings can be large; an effect the other way counts as inactive or inconclusive.

SMILES	SARS PLP yeast	Pf growth 96h	AMA1 RON2 block	Pf growth 48h	CHX counter	Shiga toxin inh
Cc1cc(C)cc(NC(=O)CCc2c(C)nn(-c3ccc(N4CCOCC4)nn3)c2C)c1	?	?	-8.4%	-2.4%	26.1*	35.1
FC(F)(F)c1ccc2c(c1)ncn2C1CCN(Cc2nnnn2C2CCCCC2)CC1	-0.9%	-1.2%	-7.4%	4.15µM*	-3.5	-6.4
Cc1cc(NC(=O)COc2cccc3cccnc23)no1	-2.2%	-20.7%	/	?	33.0*	+
Oc1cccc(Nc2c3ccccc3nc3ccccc23)c1	-13.0%	-10.7%	-5.9%	?	5.8	19.2
CCCNC(=O)Cn1c(=O)oc2ccccc21	3.7%	?	-0.1%	9.3%	-1.2	-3.5
CS(=O)(=O)N(CC(=O)N1CCCC1)Cc1ccc(Cl)c(Cl)c1	1.9%	?	-0.2%	0.0%	1.3	-6.8
Cc1ccc(N=N/C(=C\O)C(=O)c2ccncc2)cc1	-11.8%	?	-4.5%	/	9.5	30.7
Cc1cc(NC(=O)CCCN2C(=O)c3cccnc3C2=O)no1	-0.6%	11.7µM*	-0.8%	22.0%	-2.9	-5.7
Cc1ccc(NC(=O)CCc2c(C)nn(-c3ccc(N4CCCCC4)nn3)c2C)cc1F	-10.1%	0.0%	-8.7%	34.4%	41.0*	71.0*
Cc1nn(-c2ccc(N3CCCCC3)nn2)c(C)c1CCC(=O)Nc1cccc(F)c1	-8.6%	?	-2.9%	83.7%	44.3*	83.7*
OCCNc1nc(Nc2cccc(O)c2)nc2ccccc12	-0.6%	0.104µM*	-17.0%	2.33µM*	-2.9	13.5
O=C1CSC(c2ccc([N+](=O)[O-])cc2)N1c1ccc(O)cc1 (stereo not drawn)	2.8%	i	4.2%	?	-1.3	-7.5
Cc1cc(NC(=O)COc2ccccc2C)no1	0.0%	-26.9%	11.3%	174.5%	46.2*	110.2*
Cc1cc(NS(=O)(=O)c2ccc(NC(=O)CCCOc3cccc(C)c3C)cc2)no1	1.8%	-2.1%	-16.0%	-18.8%	-2.6	-6.9
COCCn1nnnc1CN1CCC(Cc2ccccc2)CC1	9.1%	2.62µM*	?	-15.3%	1.2	-3.5
O=C(COc1ccc(F)c(Cl)c1)c1ccc[nH]1	-6.7%	?	-14.1%	19.7%	36.2*	39.8
Cc1nc2cc(C(F)(F)F)ccc2n1C1CCN(CC(=O)NC(C)(C)C)CC1	-1.9%	0.8%	-1.9%	9.28µM*	-2.4	-12.4
Cc1nc2cc(C(F)(F)F)ccc2n1C1CCN(Cc2nnnn2Cc2ccc3c(c2)OCO3)CC1	-9.9%	-1.0%	-15.5%	4.65µM*	-6.1	-10.9
Cc1[nH]c2ccccc2c1C(=O)/C=C/c1ccccc1Cl	9.4%	?	-8.9%	100.8%	40.1*	80.7*
CC1=CC(C)C2C(=O)N(CCCN(C)C)C(=O)C2C1 (stereo not drawn)	6.4%	/	4.6%	9.3%	-3.1	-12.3
CN=c1scc(-c2ccc([N+](=O)[O-])cc2)n1/N=C/c1ccco1	-2.5%	i	-10.6%	338.5%	27.1*	90.9*
CCn1c(CN2CCN(Cc3ccc(C)cc3)C(CCO)C2)nc2ccccc21 (stereo not drawn)	-1.0%	?	26.6%	-16.9%	-1.0	-16.4
COc1ccc(C(=O)/C(=C/O)N=Nc2ccc(F)cc2)cc1	-18.6%	?	-13.7%	i	58.2*	76.4*
O=C(Nc1ccccc1C(F)(F)F)c1cc(-c2ccccc2O)on1	0.3%	0.465µM*	-1.6%	1.04µM*	37.0*	82.6*
CCOC(=O)c1ccc(NC(=O)Nc2ccc3c(c2)OCCO3)cc1	4.0%	14.1%	-15.4%	?	13.2*	32.2*
SMILES	SARS PLP yeast	Pf growth 96h	AMA1 RON2 block	Pf growth 48h	CHX counter	Shiga toxin inh
CCN(CC)S(=O)(=O)c1ccc(C(C)NC(=O)Cc2c[nH]c3ccccc23)cc1 (stereo not drawn)	0.3%	?	-8.9%	?	1.1	-4.9
CCc1cc(C(=O)NCC2CCCO2)sc1C (stereo not drawn)	/	69.7%	-12.5%	70.0%	31.0*	43.5*
OC1(C(F)(F)F)CC(c2ccc3ccccc3c2)=NO1 (stereo not drawn)	-1.2%	31.4%	9.2%	3.3%	38.1*	48.1*
Fc1ccc(Cn2nnnc2CN2CCC(n3nnc4cc(C(F)(F)F)ccc43)CC2)cc1	0.6%	?	-5.7%	?	0.8	-7.9
CCOC(=O)Nc1cc(Br)c2c(c1)OCCO2	-10.0%	?	-1.3%	43.3%	33.6*	41.5
COc1ccc(/C=C(\NC(=O)c2ccccc2)C(=O)NCC2CCCO2)cc1 (stereo not drawn)	3.3%	-25.4%	-7.0%	-7.2%	7.7	-2.5
CCOC(=O)c1c(C)c(C(=O)Nc2ccc(N(C)C)cc2)c(C)n1CC	?	/	-18.2%	59.6%	21.9*	50.9
Nc1nc(Cl)cc(Oc2ccc([N+](=O)[O-])cc2)n1	0.6%	10.0%	-1.9%	5.9%	-1.7	-8.0
CCn1c(-c2cccnc2Cl)nc2cc(Cl)c(Cl)cc21	-0.8%	21.9%	49.0%	-0.8%	40.1*	78.4*
O=C(COc1cccc2cccnc12)NNC(=S)Nc1ccccc1	-0.1%	0.657µM*	/	-22.2%	2.0	8.6
CCc1cccc(NC(=O)CCc2c(C)nn(-c3ccc(N4CCCCC4)nn3)c2C)c1	-43.7%	?	-21.8%	25.7%	40.2*	95.0*
O=C(CCC(=O)c1cccs1)NCc1ccccc1Cl	8.7%	/	1.8%	/	/	/
Cc1nc2ccccc2n1C1CCN(Cc2nnnn2CCc2ccccc2)CC1	-1.5%	/	3.2%	13.1µM*	-2.1	-17.9
N#C/C(=C/c1ccc(F)cc1)c1nnc(NC(=O)c2ccccc2)s1	-1.4%	7.5%	18.2%	17.7%	6.3	-4.7
O=C(CCC(=O)c1ccc[nH]1)c1ccc(Cl)cc1	-2.8%	184.3%	11.0%	201.7%	46.0*	99.8*
CC(=O)O[C@@]12CO[C@@H]1C[C@H](O)[C@@]1(C)C(=O)[C@H](O)C3=C(C)[C@@H](OC(=O)[C@H](O)[C@@H](NC(=O)c4ccccc4)c4ccccc4)C[C@@](O)([C@@H](OC(=O)c4ccccc4)C12)C3(C)C (stereo partly drawn)	-1.8%	0.0738µM*	0.5%	0.0738µM*	-0.8	-7.1
CC(=NCCO)c1c(O)n(C2CCCCC2)c(=O)[nH]c1=O	2.3%	-1.8%[5.75 µM]	19.2%	-2.2%	22.1	36.0
CCCCCCCCn1ccc(=N)cc1	-2.9%	?	-15.6%	0.37µM*	1.3	-12.6
CCOc1ccc2c(c1)C(C)=CC(C)(C)N2S(=O)(=O)c1ccc(F)cc1	-3.5%	?	13.0%	-16.1%	-1.1	/
